# CYP2C9 inh: human CYP2C9 inhibition; P11712; CYP2C9 Supersomes, luciferin-H conversion, luminescence; inhibition, % at 5 µM; hit rate 20% among 96,000; AID 777;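 active = blocking of liver enzyme CYP2C9 beyond about 50% at 5 µM, limit read from the data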
# Target sequence (P11712 whole entry, looked up): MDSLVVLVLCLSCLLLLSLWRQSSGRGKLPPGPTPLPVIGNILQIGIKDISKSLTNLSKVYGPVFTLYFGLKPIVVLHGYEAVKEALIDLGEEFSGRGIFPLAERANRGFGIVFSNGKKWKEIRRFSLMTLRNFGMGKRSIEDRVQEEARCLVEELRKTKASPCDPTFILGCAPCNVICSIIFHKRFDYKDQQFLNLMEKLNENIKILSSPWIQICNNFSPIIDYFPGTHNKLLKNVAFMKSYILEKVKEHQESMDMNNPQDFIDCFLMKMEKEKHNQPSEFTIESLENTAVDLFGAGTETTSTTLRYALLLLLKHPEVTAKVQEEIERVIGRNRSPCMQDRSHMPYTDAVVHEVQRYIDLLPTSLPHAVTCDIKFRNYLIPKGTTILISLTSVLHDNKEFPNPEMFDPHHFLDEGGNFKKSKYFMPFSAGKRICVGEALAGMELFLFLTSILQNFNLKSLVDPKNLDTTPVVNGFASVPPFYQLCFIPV
# Cav32 inh: inhibitors of human Cav3.2 T-type calcium channel; O95180; Cav3.2-expressing cells, Fluo-4 calcium fluorescence FDSS; stronger effect = lower value; B-score at 10 µM; hit rate 4% among 100,000;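 active = single-dose well whose peak fluorescence ratio is a statistical outlier from its plate by either plate-standardised score or position-corrected B-score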
# CYP2C19 inh: inhibitors of human CYP2C19; P33261; CYP2C19 Supersomes, luciferin-H EGE luminescence, 30 min; inhibition, % at 5 µM; hit rate 21% among 96,000;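 active = CYP2C19 inhibition above a set limit at 5 µM in the primary screen, cut at about 50% in these data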;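 also: plate controls were negative control wells for no effect and 2.5 mM tranylcypromine positive control for full effect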
# CYP2C19 activ: increases human CYP2C19 enzyme activity; recombinant CYP2C19, luciferin-H EGE luminescence; stronger effect = higher value; 0 = fully inhibited enzyme, 1 = untreated enzyme; activation factor at 5 µM; 96,000 tested, under 10 active; AID 1025; P33261;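 active = activation factor of at least 2 at 5 µM in the primary screen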;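 also: 0 = wells with 2.5 mM tranylcypromine and 1 = vehicle-only wells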
# CYP2C9 activ: activators of human CYP2C9; hit rate 1.4% among 96,000; activation factor at 5 µM; recombinant CYP2C9, luciferin-H conversion, luminescence; stronger effect = higher value; factor 1 = untreated enzyme, 0 = blocked; P11712;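 active = activation factor of 2 or more for CYP2C9 at a 5 µM dose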;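 also: 0 = sulfaphenazole-blocked wells and 1 = vehicle-only wells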
# Numbers without * were called inactive; nt = no result shown. Compounds with a hit are over-represented: about 27% of the library has one in this group of screens.
SMILES,CYP2C9 inh,Cav32 inh,CYP2C19 inh,CYP2C19 activ,CYP2C9 activ
CCc1ccc2c(c1)cc(CN(C(=S)Nc1ccc(Cl)cc1)C1CC1)c1nnnn12,78*,-0.7,8,0.9,0.2
CCOC(=O)c1c(C)n(C)c2c(C)cc(O)c(OC(C)=O)c12,-32,1.8,-12,1.1,1.3
Cc1onc(-c2ccccc2)c1C(=O)NCc1ccccn1,8,-0.66,27,0.7,0.9
C/C(Cn1nnc([N+](=O)[O-])n1)=N\NC(=O)c1cccc(Cl)c1,6,-0.07,6,0.9,0.9
Cn1nnnc1SCC(=O)c1ccc(Br)s1,11,-0.19,65*,0.4,0.9
c1cnc(Oc2ccc3oc4ccccc4c3c2)nc1,-11,0.8,63*,0.4,1.1
O=C(CSCc1cnn(-c2ccccc2)c1-n1cccc1)NCCN1CCOCC1,46,0.53,32,0.7,0.5
Cc1cc(C)c(C#N)c(SCC(=O)c2cccs2)n1,62*,-1.5,96*,0,0.4
CCOc1ccccc1NC(=O)C1CCN(S(=O)(=O)c2cccc3cccnc23)CC1,-58,nt,93*,0.1,1.6
Cc1cc(C)c(NC(=O)/C(=C/c2ccco2)c2ccccc2)c(C)c1,68*,-2.7,77*,0.2,0.3
CC(C)NC(=O)c1onc(CSc2cccc3ccccc23)c1C(=O)O,95*,-0.68,32,0.7,0
COc1ccc(-n2c(SCc3ccc(C#N)cc3)nnc2-c2ccccn2)cc1,-4,0.91,13,0.9,1
O=C(CSc1nc(N2CCCCC2)nc(N2CCCCC2)n1)Nc1nccs1,67*,-0.56,15,0.8,0.3
Cc1sc2nc(CSc3nc4ccccc4c(=O)n3CCCN3CCOCC3)[nH]c(=O)c2c1C,70*,-0.97,71*,0.3,0.3
COc1ccc(CN(C(C)=O)c2cccc(C)c2C)cc1,68*,-3,99*,0,0.3
COc1ccccc1CNC(=O)C1CCN(Cc2nc(-c3cccc(Cl)c3)oc2C)CC1,-65,-5.8*,28,0.7,1.7
Cn1c(=O)c2[nH]c(-c3ccc(S(=O)(=O)O)cc3)nc2n(C)c1=O,nt,0.32,nt,nt,nt
S=C1COC(c2ccccc2)N1c1ccccc1 (centres undefined),nt,0.23,nt,nt,nt
O=[N+]([O-])c1ccc(N2CCN(S(=O)(=O)c3ccccc3)CC2)cc1NCCN1CCOCC1,70*,1.4,55*,0.5,0.3
COC(=O)N1CCN(c2ccc(OC)cc2)CC1,-9,0.024,45,0.6,1.1
Cc1c(NC(=O)CSc2ccc3c(c2)OCCO3)c(=O)n(-c2ccccc2)n1C,0,-0.085,-7,1.1,1
O=C(c1scc2c1CCCC2)N1CCCCC1,-23,-0.08,8,0.9,1.2
Nc1nc(CN2CCc3ccccc3C2)nc(Nc2ccccc2)n1,52*,-0.35,47,0.5,0.5
CC1CCN(S(=O)(=O)c2ccc3ccccc3c2)CC1,-167,-2.2,83*,0.2,2.7*
CCn1c2ccccc2c2cc(NC(=O)c3ccc([N+](=O)[O-])cc3)ccc21,-10,1.2,2,1,1.1
SMILES,CYP2C9 inh,Cav32 inh,CYP2C19 inh,CYP2C19 activ,CYP2C9 activ
COc1ccccc1Nc1nc(C2(C)CCC(=O)O2)cs1 (centres undefined),39,0.41,81*,0.2,0.6
CCN1CCN(S(=O)(=O)c2ccc(S(=O)(=O)NCC3CCCO3)cc2)CC1 (centres undefined),1,1.2,-10,1.1,1
O=c1c(-c2ccnn2-c2cccc(Cl)c2)cnc2n1CCS2,46,1.3,91*,0.1,0.5
CCc1nnc(NC(=O)CSc2nnc(CSc3nc(C)cc(C)n3)o2)s1,21,0.21,2,1,0.8
CC1=C(C#N)C(NC(=O)c2ccc(C)cc2)(C(F)(F)F)C(=O)N1 (centres undefined),17,nt,92*,0.1,0.8
CCn1cc(C(=O)NCc2ccccn2)c(=O)c2cc(S(=O)(=O)N3CCCCC3)ccc21,48,nt,10,0.9,0.5
Cn1c(-c2ccc(-c3ccccc3)cc2)c[nH]c1=S,64*,0.98,89*,0.1,0.4
CCOC(=O)c1ccc(NC(=O)Oc2ccccc2)cc1,10,-0.58,20,0.8,0.9
Cc1ccccc1N1CCN(Cc2c(C#N)c3ccccc3n2C)CC1,-4,-0.53,67*,0.3,1
Cc1ccc(C(=O)CSc2ncnc3sc4c(c23)CCC(C)C4)cc1 (centres undefined),nt,-3.1,nt,nt,nt
N#CC(c1ccc(Cl)cc1)c1nc2ccccc2nc1C(F)(F)F (centres undefined),26,-1.5,52*,0.5,0.7
O=C1CC(=C(c2ccccc2)c2ccccc2)C(=O)N1CCCCN1CCN(c2cccc(Cl)c2)CC1,66*,0.12,29,0.7,0.3
CCn1c(COc2cccc(OC)c2)nnc1SCC(=O)Nc1cc(OC)ccc1OC,-13,0.5,47,0.5,1.1
CCN1CCCC1CNC(=O)Cn1cnc2sc(C)c(S(=O)(=O)N3CCC(C)CC3)c2c1=O (centres undefined),nt,-0.53,nt,nt,nt
COc1ccc(OCC(=O)Nc2ccc(N3CCOCC3)c(Cl)c2)cc1,65*,-1.2,50,0.5,0.4
CC(=O)Nc1nonc1-c1nc2ccccc2n1CCC#N,10,-0.06,-4,1,0.9
COc1ccccc1N1CCN(C(=O)CSc2nnc(NC(=O)C3CCC3)s2)CC1,82*,0.89,51*,0.5,0.2
Oc1ccccc1-c1nc(NCCN2CCOCC2)c2ccccc2n1,97*,1.5,89*,0.1,0
CN1CCN(S(=O)(=O)c2cccc(C(=O)N(c3ccccn3)C3CCCCC3)c2)CC1,6,0.66,11,0.9,0.9
CN(C)S(=O)(=O)c1ccc(S(=O)(=O)NC2CCOC(C)(C)C2)cc1 (centres undefined),nt,-1.8,nt,nt,nt
O=C(O)C1C2C=CC(O2)C1C(=O)NCCCn1ccnc1 (centres undefined),11,0.38,26,0.7,0.9
CC1CCN(S(=O)(=O)c2cccc(-c3cn4cc(Cl)ccc4n3)c2)CC1,61*,-0.13,46,0.5,0.4
COc1ccc2c(c1)c(C(=O)CN1CCC(C(N)=O)CC1)c(C)n2C,12,0.48,-1,1,0.9
O=C(Nc1ccc(F)c(Cl)c1)c1ccc2c(=O)n3c(nc2c1)CCCCC3,8,-7.7*,3,1,0.9
CC(C)(C)C(=O)Nc1nnc(SCc2ccc(F)cc2)s1,78*,-2.2,68*,0.3,0.2
CCOc1ccc(C(=O)Nc2nnn(CC)n2)cc1,14,0.034,17,0.8,0.9
CCCc1cc(C(=O)N/N=C/c2ccc(CC)s2)c2ccccc2n1,65*,0.053,-6,1.1,0.3

# Source: PubChem (several laboratories)
